The record followed here is PubChem BioAssay (NCI).

Assay [1] in a line: NCI Yeast Anticancer Drug Screen. Data for the rad50 strain (AID 155).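 Note: 0% = growth of vehicle-only cultures of the same strain.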 Particulars: S. cerevisiae rad50 strain growth inhibition, active compounds read high. The essentials:
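Readout: growth inhibition relative to vehicle-treated cultures. Compound exposure was carried out in a genetically defined yeast strain deficient in DNA damage repair.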

Assay [2] can be described thus: NCI Yeast Anticancer Drug Screen. Data for the mec2-1 strain (AID 157). Particulars: S. cerevisiae mec2-1 strain, active compounds read high. The essentials: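 mec2-1 yeast strain, carrying an alteration in DNA damage repair or cell cycle control, was exposed to compounds; growth inhibition was measured relative to vehicle-treated controls.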
Assay [3] can be described thus: NCI Yeast Anticancer Drug Screen. Data for the sgs1 mgt1 strain (AID 161).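 Note: 0% = growth of cultures given vehicle only.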 Particulars: S. cerevisiae sgs1 mgt1 strain, active compounds read high. In short, it runs like this: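 Yeast cells carrying a defined DNA-repair defect were exposed to test compounds. Growth inhibition was measured relative to vehicle-treated controls.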
Assay [4] in a line: NCI Yeast Anticancer Drug Screen. Data for the cln2 rad14 strain (AID 165).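 Note: 0% = growth equal to vehicle treated cultures.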 Particulars: S. cerevisiae cln2 rad14 strain, active compounds read high. In short, it runs like this: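 Yeast carrying cln2 and rad14 alterations (cell cycle control and DNA damage repair) were exposed to compounds. Growth inhibition was measured against vehicle-treated controls.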
A short description of assay [5]: NCI Yeast Anticancer Drug Screen. Data for the bub3 strain (AID 167). As to conditions: S. cerevisiae bub3 mutant strain, active compounds read high. The essentials:
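Readout: yeast growth inhibition, expressed relative to vehicle-only wells. The test organism is a mutant strain from a panel with lesions in DNA repair or checkpoint genes.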

A short description of assay [6]: NCI Yeast Anticancer Drug Screen. Data for the mlh1 rad18 strain (AID 175). Particulars: S. cerevisiae mlh1 rad18 strain growth inhibition, active compounds read high. The essentials:
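Growth inhibition of the yeast strain was measured after compound exposure and expressed relative to vehicle-treated controls. The strain carries defined defects in DNA damage repair.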

Setting [7] is: at 5.0 µM (retest, dose inferred, filed as 0.5).
[8] abbreviates: at 50.0 µM (retest, dose inferred, filed as 5.0).

Structures are written as SMILES. This is part of a sample that, as a whole, favours compounds with a hit. Of some 79,000 tested, about 15% had one in any assay. A number with no mark means an inactive call. Active and inactive are the calls of the source. Cut-off read from the data, not from the text of the source: active = growth inhibition above about 70%; inactive = the rest.

Consider `CC(=O)/C(=C\c1ccccc1Cl)C(=O)CCN(C)C`, for which the growth inhibition in assay [1] (setting [7]) was -35%; in assay [1] (setting [8]) it was 93% (active); in assay [1] (at 50.0 µM), 37.4%; in assay [2] (setting [7]) it was 8%; in assay [2] (setting [8]) it was 96% (active); in assay [2] (at 50.0 µM) it was 38.1%. Moreover, the growth inhibition in assay [3] (setting [7]) was 0%; in assay [3] (setting [8]), 94% (active); in assay [3] (at 50.0 µM) it was 74% (active); in assay [4] (setting [7]), 6%; in assay [4] (setting [8]) it was 97% (active); in assay [4] (at 50.0 µM), 20.6%. The growth inhibition in assay [5] (setting [7]) is 7%; in assay [5] (setting [8]) it was 97% (active); in assay [5] (at 50.0 µM), 18.4%; in assay [6] (setting [7]) it was -17%; in assay [6] (setting [8]), 97% (active); in assay [6] (at 50.0 µM), 80.8% (active).
As to `CCC1OC(OC)C=CC1=O` (stereo not given), the growth inhibition was -1% in assay [1] (setting [7]); -8% in assay [1] (setting [8]); 90% (active) in assay [1] (at 50.0 µM); -10% in assay [2] (setting [7]); -25% in assay [2] (setting [8]); 94% (active) in assay [2] (at 50.0 µM). In addition, the growth inhibition in assay [3] (setting [7]) is -14%; in assay [3] (setting [8]) it was -19%; in assay [3] (at 50.0 µM), 90.2% (active); in assay [4] (setting [7]) it was 18%; in assay [4] (setting [8]), 15%; in assay [4] (at 50.0 µM), 90.5% (active). Besides, the growth inhibition was -6% in assay [5] (setting [7]); -15% in assay [5] (setting [8]); 90.3% (active) in assay [5] (at 50.0 µM); -16% in assay [6] (setting [7]); -30% in assay [6] (setting [8]); 91.8% (active) in assay [6] (at 50.0 µM).
With `Cc1cc(N2C(=O)CSC2=S)ccc1Cl`, the growth inhibition in assay [1] (setting [7]) was -3%; in assay [1] (setting [8]), 1%; in assay [1] (at 50.0 µM), 61.1%; in assay [2] (setting [7]) it was -4%; in assay [2] (setting [8]), -2%; in assay [2] (at 50.0 µM), 21.9%. Moreover, the growth inhibition in assay [3] (setting [7]) was -2%; in assay [3] (setting [8]) it was 8%; in assay [3] (at 50.0 µM) it was 79.2% (active); in assay [4] (setting [7]) it was -2%; in assay [4] (setting [8]), -17%; in assay [4] (at 50.0 µM), 12.8%. In addition, the growth inhibition in assay [5] (setting [7]) was -6%; in assay [5] (setting [8]), -1%; in assay [5] (at 50.0 µM) it was 7.95%; in assay [6] (setting [7]) it was -6%; in assay [6] (setting [8]), 0%; in assay [6] (at 50.0 µM) it was 51.2%.
Turning to `c1ccc(CN2CCc3[nH]c4ccccc4c3C2)cc1`, the growth inhibition in assay [1] (setting [7]) is -1%; in assay [1] (setting [8]), -3%; in assay [1] (at 50.0 µM), -1.9%; in assay [2] (setting [7]), -1%; in assay [2] (setting [8]) it was -2%; in assay [2] (at 50.0 µM), 17.1%. Also, the growth inhibition in assay [3] (setting [7]) is -4%; in assay [3] (setting [8]), -1%; in assay [3] (at 50.0 µM), 7.8%; in assay [4] (setting [7]), -1%; in assay [4] (setting [8]) it was -7%; in assay [4] (at 50.0 µM), 33.5%. Besides, the growth inhibition in assay [5] (setting [7]) is 1%; in assay [5] (setting [8]) it was 6%; in assay [5] (at 50.0 µM) it was -2.45%; in assay [6] (setting [7]), -3%; in assay [6] (setting [8]), -1%; in assay [6] (at 50.0 µM), 18%.
Take `CN1C(=O)C2N(C(=O)C1(C)S)c1ccccc1C2(C)C` (stereo not given): the growth inhibition in assay [1] (setting [7]) is -5%; in assay [1] (setting [8]) it was 37%; in assay [1] (at 50.0 µM), 47.7%; in assay [2] (setting [7]), -4%; in assay [2] (setting [8]), 29%; in assay [2] (at 50.0 µM) it was 32.5%. The growth inhibition in assay [3] (setting [7]) is -3%; in assay [3] (setting [8]), 41%; in assay [3] (at 50.0 µM), 15.7%; in assay [4] (setting [7]) it was -14%; in assay [4] (setting [8]), 49%; in assay [4] (at 50.0 µM), -17.6%. Also, the growth inhibition in assay [5] (setting [7]) was -4%; in assay [5] (setting [8]), 25%; in assay [5] (at 50.0 µM), 10.3%; in assay [6] (setting [7]), -1%; in assay [6] (setting [8]), 32%; in assay [6] (at 50.0 µM), 24.8%.
`Clc1cc(Cl)c(NN=C(c2ccccc2)c2ccccc2)c(Cl)c1`: the growth inhibition was 37% in assay [1] (setting [7]); 97% (active) in assay [1] (setting [8]); 99.5% (active) in assay [1] (at 50.0 µM); 39% in assay [2] (setting [7]); 97% (active) in assay [2] (setting [8]); 99.2% (active) in assay [2] (at 50.0 µM). The growth inhibition in assay [3] (setting [7]) was 57%; in assay [3] (setting [8]) it was 98% (active); in assay [3] (at 50.0 µM), 99.7% (active); in assay [4] (setting [7]), 43%; in assay [4] (setting [8]) it was 97% (active); in assay [4] (at 50.0 µM), 99.4% (active). The growth inhibition in assay [5] (setting [7]) was 87% (active); in assay [5] (setting [8]), 98% (active); in assay [5] (at 50.0 µM) it was 58.5%; in assay [6] (setting [7]), 72% (active); in assay [6] (setting [8]), 98% (active); in assay [6] (at 50.0 µM), 99.5% (active).
`c1ccc2c(c1)Nc1ccccc1[P+]21c2ccccc2Nc2ccccc21`: the growth inhibition in assay [1] (setting [7]) is 98% (active); in assay [1] (setting [8]), 99% (active); in assay [1] (at 50.0 µM) it was 82.8% (active); in assay [2] (setting [7]), 99% (active); in assay [2] (setting [8]), 99% (active); in assay [2] (at 50.0 µM), 98.8% (active). Further, the growth inhibition in assay [3] (setting [7]) is 99% (active); in assay [3] (setting [8]) it was 99% (active); in assay [3] (at 50.0 µM), 59.4%; in assay [4] (setting [7]), 99% (active); in assay [4] (setting [8]), 99% (active); in assay [4] (at 50.0 µM), 84.3% (active). The growth inhibition in assay [5] (setting [7]) is 99% (active); in assay [5] (setting [8]), 99% (active); in assay [5] (at 50.0 µM), 98.7% (active); in assay [6] (setting [7]), 99% (active); in assay [6] (setting [8]), 99% (active); in assay [6] (at 50.0 µM), 98.6% (active).
`Cc1c(Cl)nc(-c2ccccc2)nc1C(=O)CCl`: the growth inhibition in assay [1] (setting [7]) is 43%; in assay [1] (setting [8]), 78% (active); in assay [1] (at 50.0 µM) it was 22.1%; in assay [2] (setting [7]) it was 67%; in assay [2] (setting [8]), 91% (active); in assay [2] (at 50.0 µM), -0.1%. Besides, the growth inhibition in assay [3] (setting [7]) is 90% (active); in assay [3] (setting [8]), 93% (active); in assay [3] (at 50.0 µM), 70.5% (active); in assay [4] (setting [7]), 22%; in assay [4] (setting [8]) it was 66%; in assay [4] (at 50.0 µM), 9.45%. Besides, the growth inhibition was 38% in assay [5] (setting [7]); 86% (active) in assay [5] (setting [8]); -34.3% in assay [5] (at 50.0 µM); 65% in assay [6] (setting [7]); 89% (active) in assay [6] (setting [8]); 4.5% in assay [6] (at 50.0 µM).
Turning to `CCOC(=S)SCc1nc2ccccc2[nH]1`, the growth inhibition in assay [1] (setting [7]) is 9%; in assay [1] (setting [8]), 51%; in assay [1] (at 50.0 µM) it was 87% (active); in assay [2] (setting [7]), 3%; in assay [2] (setting [8]) it was 96% (active); in assay [2] (at 50.0 µM), 80.7% (active). Further, the growth inhibition in assay [3] (setting [7]) is 7%; in assay [3] (setting [8]) it was 15%; in assay [3] (at 50.0 µM) it was 82.6% (active); in assay [4] (setting [7]), 10%; in assay [4] (setting [8]) it was 83% (active); in assay [4] (at 50.0 µM), 69%. For the same compound, the growth inhibition in assay [5] (setting [7]) was 5%; in assay [5] (setting [8]), 86% (active); in assay [5] (at 50.0 µM), 76.8% (active); in assay [6] (setting [7]), 3%; in assay [6] (setting [8]), 93% (active); in assay [6] (at 50.0 µM) it was 89.2% (active).
In the case of `NCCCSc1ccc(Br)cc1`, the growth inhibition in assay [1] (setting [7]) is -10%; in assay [1] (setting [8]) it was 13%; in assay [1] (at 50.0 µM), 9.6%; in assay [2] (setting [7]), -4%; in assay [2] (setting [8]) it was -5%; in assay [2] (at 50.0 µM), 34.3%. The growth inhibition is -4% in assay [3] (setting [7]); 47% in assay [3] (setting [8]); 20.1% in assay [3] (at 50.0 µM); 0% in assay [4] (setting [7]); 17% in assay [4] (setting [8]); 35.1% in assay [4] (at 50.0 µM). Further, the growth inhibition is -22% in assay [5] (setting [7]); -21% in assay [5] (setting [8]); 8.3% in assay [5] (at 50.0 µM); -4% in assay [6] (setting [7]); 13% in assay [6] (setting [8]); 8.5% in assay [6] (at 50.0 µM).
